The list is not random: actives were taken first. Their share in the collection is about 12%.
PLK1 PBD block = qHTS for Inhibitors of PLK1-PDB (polo-like kinase 1 - polo-box domain): Primary Screen. Potency, µM, for inactives: max response, negative = inhibition, usual class: inhibitors. Plk1 PBD binding of FITC phosphopeptide, fluorescence polarization. AID 720504, 2013. Serine/threonine-protein kinase PLK1 (Homo sapiens), P53350. 360,000 tested, 2.8% active; note: series mostly up to about 57 µM; % is set by controls: 0 for no effect and ±100 for the full control effect; nearly all actives have a fitted effect of over 65% in size
HP1b chromo inh = HTS for Inhibitors of HP1-beta Chromodomain Interactions with Methylated Histone Tails | Chromobox protein homolog 1 (Homo sapiens), P83916 | AlphaScreen HP1-beta / biotin-H3K9me3 peptide binding | Potency, µM (doses to about 114 µM), for the others: at the highest dose activity change, negative = inhibition, most hits filed as inhibitors | 390,000 tested, 0.56% active; note: nearly all actives have a fitted effect of over 70% in size
Target sequence (P83916 whole entry, looked up): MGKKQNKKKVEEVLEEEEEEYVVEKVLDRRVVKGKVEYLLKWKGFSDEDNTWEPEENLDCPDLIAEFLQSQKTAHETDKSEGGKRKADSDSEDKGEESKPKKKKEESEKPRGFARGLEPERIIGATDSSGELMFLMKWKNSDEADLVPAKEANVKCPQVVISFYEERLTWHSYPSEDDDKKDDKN
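AlphaScreen: HP1-beta (50 nM) preformed 30 min with biotin-H3(1-18)K9me3 peptide (50 nM) in PBS pH 7.4, 0.01% Tween-20. Compound added for 30 min at RT, then streptavidin donor/nickel chelate acceptor beads (10 ug/mL) for 30 min.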
Sfp PPTase inh = qHTS Assay for Inhibitors of Bacillus subtilis Sfp phosphopantetheinyl transferase (PPTase); Potency, µM, inactives show largest response in the series, negative = inhibition, hits mostly inhibitors; 310,000 tested, 3.5% active; 4'-phosphopantetheinyl transferase ffp (Bacillus subtilis), Q9F4F7; Biochemical Sfp PPTase activity, qHTS;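 note: the enzyme is Sfp with the accession as filed and its product quenches rhodamine fluorescence; 0% = enzyme reaction without inhibitor and -100% = no enzyme wells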
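Step 1, compound plus 15 nM Sfp-PPTase, 15 min, room temperature. Step 2, add rhodamine-CoA (5 uM) and BHQ-2-YbbR (12.5 uM). Step 3, read 525/598 nm fluorescence at 0 and 30 min.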
BAZ2B inh = qHTS Assay for Inhibitors of BAZ2B; Potency, µM (highest dose often 114 µM), for inactives: top-dose activity change, negative = inhibition, hits mostly inhibitors; 360,000 tested, 4.4% active; Bromodomain adjacent to zinc finger domain protein 2B (Homo sapiens), Q9UIF8; AlphaScreen BAZ2B-H3K14Ac peptide displacement; note: % is set by controls: 0 for no effect and ±100 for the full control effect; nearly all actives have a fitted effect of over 60% in size
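Inhibition is scored as reduced AlphaScreen emission. The BAZ2B/b-H3(5-23)K14Ac complex (50 nM each) in PBS pH 7.4, 0.01% Tween-20 meets compound (up to 110 uM) for 30 min at RT before bead addition.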
JMJD2A Tudor inh = qHTS Assay for Inhibitors of JMJD2A-Tudor Domain; AlphaScreen JMJD2A-Tudor / H3K4me3 peptide binding; 390,000 tested, 4.4% active; Lysine-specific demethylase 4A (Homo sapiens), O75164; Potency, µM (top dose mostly 114 µM), for inactives: at the top dose activity change, negative = inhibition, most hits filed as inhibitors; note: % is set by controls: 0 for no effect and ±100 for the full control effect; nearly all actives have a fitted effect of over 50% in size
G9a inh = qHTS Assay for Inhibitors of Histone Lysine Methyltransferase G9a; G9a H3K9 monomethylation, AlphaScreen, 2 h; 350,000 tested, 8.8% active; Potency, µM (titrated, usually from 102 µM), for inactives: top-dose activity, negative = inhibition, hits mostly inhibitors; AID 504332, 2011; Histone-lysine N-methyltransferase EHMT2 (Homo sapiens), Q96KQ7; note: % is set by controls: 0 for no effect and ±100 for the full control effect; nearly all actives have a fitted effect of over 75% in size
Target sequence (Q96KQ7 913-1193 limits assumed): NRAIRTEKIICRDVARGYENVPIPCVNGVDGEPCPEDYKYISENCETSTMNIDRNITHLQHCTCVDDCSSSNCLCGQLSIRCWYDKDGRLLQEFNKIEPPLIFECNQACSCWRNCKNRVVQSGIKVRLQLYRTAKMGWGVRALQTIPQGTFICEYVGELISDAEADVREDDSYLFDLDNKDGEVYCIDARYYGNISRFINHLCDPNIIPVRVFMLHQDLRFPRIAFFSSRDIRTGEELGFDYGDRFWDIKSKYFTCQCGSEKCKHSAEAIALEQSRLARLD
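Chemiluminescent proximity detection of H3K9 monomethylation, read after 10 min bead incubation in the dark. Reaction: 20 nM G9a, 500 nM biotin-H3K9 peptide, 20 uM SAM cofactor, 2 h, room temperature, following 15 min enzyme-compound preincubation.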
Numbers without * were called inactive; ? = inconclusive; · = no result shown; [ ] = another dose, or the depositor's remark. Calls come from the whole dose curve; as a rule, active = well fitted curve in the direction sought with a large enough effect; inconclusive = small, poorly fitted or top-dose-only effect, or another doubt; inactive = no such curve, though single readings can be large; an effect the other way counts as inactive or inconclusive. Potency is the fitted concentration of half-maximal effect.

SMILES | PLK1 PBD block | HP1b chromo inh | Sfp PPTase inh | BAZ2B inh | JMJD2A Tudor inh | G9a inh
COc1ccccc1N1CCN(CC2CN3C(=O)N(C)c4ccccc4C3=N2)CC1 (stereo not given) | · | · | 6% | · | · | -4%[59 µM]
COC(=O)C1Sc2[nH]c(=O)sc2C2c3ccccc3OC(=O)C12 (stereo not given) | -15% | 10% | 17% | -7% | -16% | ?
C#CCSc1nsc(SCC#C)c1C#N | ? | ? | -28% | -39% | 56µM* | -21%[12.7 µM]
COc1ccc(NC(=O)Cn2c(=O)n(Cc3ccccc3Cl)c(=O)c3cc(OC)c(OC)cc32)cc1OC | · | 11% | · | -1% | -14% | 4%[59 µM]
Cc1nc(Nc2ccc(Cl)c(Cl)c2)sc1C(=O)Nc1ccccc1 | 27µM* | -13% | 5% | -32% | 22µM* | ?
COC(=O)c1cnc(N2CCCN(S(=O)(=O)c3ccc(C(F)(F)F)cc3)CC2)nc1C(F)(F)F | 0% | 69% | 11% | -1% | 5% | 13%
Cc1n[nH]c(=S)n(/N=C/c2cccs2)c1=O | -13% | 22% | ? | -2% | 25µM* | 8%
C/C(=N/NC(=O)CN(c1ccccc1)S(=O)(=O)c1ccccc1)c1ccccc1O | -4% | 41% | 25% | 13µM* | ? | ·
CC1CCc2c(sc(NC(=O)CSc3ncn[nH]3)c2C#N)C1 (stereo not given) | 3% | 45% | 5% | -7% | -8% | 12%[59 µM]
CC1CC1C(=O)OCC(=O)Nc1cccc([N+](=O)[O-])c1 (stereo not given) | -5% | 26% | 7% | -9% | -3%[57.1 µM] | 8%
O=C(O)CCn1c(SCCc2ccccc2)nc2ccccc21 | 2% | 15% | · | · | -5% | ·
CC(C)CN(C(=O)CN1C(=O)NC(c2ccccc2)(c2ccccc2)C1=O)C1CCS(=O)(=O)C1 (stereo not given) | 1% | 5% | · | 4% | -11% | 16%[12.7 µM]
Cc1ccc(NC(=O)c2cc(S(=O)(=O)N3CCOCC3)c(Br)s2)cc1 | -17% | 13% | 6% | -22% | -25% | -9%[59 µM]
Cc1onc(-c2ccccc2Cl)c1C(=O)N(C)Cc1ccccc1 | -7% | -7% | 10% | 0% | -12% | -5%
COc1cc(NC(=O)c2ccco2)c(OC)cc1NC(=O)CSc1ncc(-c2ccc(F)cc2)[nH]1 | -6% | 24% | ? | 1% | -15% | -27%[59 µM]
COc1ccccc1NS(=O)(=O)c1cc(NC(=O)c2ccc(NC(C)=O)cc2)ccc1N1CCOCC1 | 27µM* | ? | · | · | ? | ·
COc1cccc(S(=O)(=O)NCc2ccc(C(=O)NCc3ccco3)cc2)c1 | -6% | -5% | ? | -8% | -33% | 45µM*
O=C(Nc1ncccc1O)c1ccc2c(c1)OCCO2 | -6% | 5% | · | 79µM* | 25µM* | 50µM*
Cc1ccc(NC(=O)CSc2nc(-c3cccs3)nc3cc(=O)[nH]n23)cc1C | · | -21% | · | 50µM* | 79µM* | 25%[12.7 µM]
CCn1c(SCC(=O)NC2CC2)nnc1-c1cccc(OC)c1 | 5% | 13% | 11% | 14% | -3% | ·
Cn1c(=O)oc2cc(S(=O)(=O)NC(Cc3ccccc3)C(=O)NCc3ccccc3Cl)ccc21 (stereo not given) | · | 42% | · | 1%[57.1 µM] | 6% | 4%[59 µM]
Cc1ccc(O)c(N=Cc2cccs2)c1 | 6% | 37% | -26% | -34% | 2% | -19%[59 µM]
CCc1cc2c(N3CCCCC3)ncnc2s1 | -3% | 63% | -25% | 0% | -8% | 50µM*
Cc1cc(C)n(-c2ccc(C(=O)OCC(=O)Nc3ccc([N+](=O)[O-])cc3)cc2)n1 | 1% | 20% | 8% | -28% | -21% | ?
COC(=O)c1c(NC(=O)Cc2ccc(OC)c(S(=O)(=O)N3CCOCC3)c2)sc(C)c1C | -11% | -9% | · | -26% | -30% | 50µM*
SMILES | PLK1 PBD block | HP1b chromo inh | Sfp PPTase inh | BAZ2B inh | JMJD2A Tudor inh | G9a inh
CCN1CCN(c2cc(C)c3cc(NC(=S)N4CCCCC4)ccc3n2)CC1 | -6% | -13% | -10% | -32% | -35% | 45µM*
O=C(CN1CCN(c2ccccc2F)CC1)c1c[nH]c2ccc(F)cc12 | -5% | 13% | 3% | 2% | -17% | ?
CN1CCN(c2nc3c(=O)[nH]c(N)nc3n2C2OC(CO)C(O)C2O)CC1 (stereo not given) | · | 27% | · | · | -10% | ·
Cc1ccc(NC(=O)CSc2nnc(-c3cc4occc4n3C)n2-c2ccccc2C)c(Cl)c1 | · | -6% | · | -31% | -29% | ?
Cc1noc(C)c1C(=O)Nc1sc(C)c(-c2ccccc2)c1C#N | -30% | -17% | -17% | ? | -19% | ?
O=C(NCc1cccc(C(F)(F)F)c1)c1ccc2nc([C@H]3C[C@H](O)[C@@H](CO)O3)[nH]c2c1 | 0% | · | · | · | · | ·
Cc1ccc(/C=N/c2sc3c(c2C#N)CCC3)o1 | -3% | -69% | ? | ? | 45µM* | 18µM*
c1cncc(CNc2cc(-c3ccoc3)ncn2)c1 | · | · | 56µM* | · | · | -25%[0.501 µM]
CCOC(=O)c1cc(C(=O)c2ccccc2O)cn2c(=O)c3c(C)c(C)sc3nc12 | · | · | 45µM* | ? | · | -129%[59 µM]
COC(=O)C(NNc1ccc(F)cc1)(NC(=O)c1ccccc1)C(F)(F)F (stereo not given) | -12% | 24% | 7% | -4% | -17% | 25µM*
Cc1ccc(NC(=O)CSc2nc(-c3ccco3)nc3cc(=O)[nH]n23)c(Cl)c1 | -29% | 26% | ? | 45µM* | ? | ·
O=Cc1ccc2cccnc2n1 | -13% | 44% | 16µM* | -8% | ? | 40µM*
Cc1nc2c3cc(F)ccc3n(Cc3ccccc3F)c2s1 | ? | -22% | 18µM* | 50µM* | 23% | -26%[59 µM]
O=C(c1cccc(NS(=O)(=O)c2ccc(F)c(F)c2)c1)N1CCCCC1 | -2% | 33% | · | -3% | 3% | ?
Cc1ccc(N=C2C(=O)Nc3ccccc32)cc1C | -10% | -4% | -2% | -1% | -20% | 20%[0.501 µM]
COc1ccc(NC(=O)c2cc(-c3sc(NC(=O)c4ccccc4)nc3C)n(Cc3ccccc3)n2)cc1 | -4% | · | · | · | · | ·
C=CCNCCCOc1ccc(Cl)cc1C(C)(C)C | -2% | ? | ? | 40µM* | 4.5µM* | 10µM*
O=C1NC[C@H](CCCCN2C[C@H](Cc3ccccc3)N(CCC3CCCCC3)C(=O)C2=O)N(CC2CCCCC2)C1=O | -7% | · | · | · | · | ·
CCNC(=O)CCS(=O)(=O)c1ccc2ccccc2c1 | -26% | 19% | ? | -4% | -3% | 7.1µM*

Bioassay records: PubChem, National Center for Advancing Translational Sciences (NCATS)
